Reference: the supplement of paper PMC6555819

What was measured:
Assay in all cases: PBM binding z-score (relative to random genomic background probes); higher = stronger binding; sequences stand for … in GC…GCGATTGACAGCGTAGAATGAAGG
[1] = system: PPARg:RXRa DBDmut IVT, anti-RXR (DBD mutation: RXRa K156A/R161A, NR concentration 270 nM, RXRa partner concentration 90 nM)
Outline: (§1)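 Antibodies against each partner of ligand-free nuclear receptor dimers (one per run) detected binding on custom Agilent 4×180K protein-binding microarrays after 1 h incubation. The double-stranded probes had 34-nt variable regions carrying direct-repeat seeds, single-nucleotide variants, half-site ablations and random human genomic background sequences. Binding z-scores, from regression-normalized fluorescence, use the random background probes as reference.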

[2] = system: PPARg:RXRa IVT, anti-PPARg (NR concentration 270 nM, RXRa partner concentration 90 nM)
Outline: as §1

[3] = system: PPARg DBDmut:RXRa IVT, anti-PPARg (DBD mutation: PPARg1 K132A/R137A, NR concentration 270 nM, RXRa partner concentration 90 nM)
Outline: as §1

[4] = system: PPARg DBDmut IVT, anti-PPARg (DBD mutation: PPARg1 K132A/R137A, NR concentration 270 nM)
Outline: as §1

[5] = system: PPARg homodimer (NR concentration 180 nM)
Outline: as §1

[6] = system: PXR:RXRa (NR concentration 270 nM, RXRa partner concentration 90 nM)
Outline: as §1

[7] = system: PXR homodimer (NR concentration 270 nM)
Outline: as §1

[8] = system: RARa:RXR (NR concentration 270 nM, RXRa partner concentration 90 nM)
Outline: as §1

[9] = system: RARa homodimer (NR concentration 270 nM)
Outline: as §1

[10] = system: RARb:RXRa (NR concentration 270 nM, RXRa partner concentration 90 nM)
Outline: as §1

[11] = system: RARb homodimer (NR concentration 270 nM)
Outline: as §1

[12] = system: RARg:RXRa (NR concentration 270 nM, RXRa partner concentration 90 nM)
Outline: as §1

[13] = system: RARg homodimer (NR concentration 270 nM)
Outline: as §1

[14] = system: RXRa DBDmut IVT, anti-RXR (DBD mutation: RXRa K156A/R161A, NR concentration 90 nM)
Outline: as §1

[15] = system: RXRa homodimer (NR concentration 180 nM)
Outline: as §1

[16] = system: THRa:RXRa (NR concentration 90 nM, RXRa partner concentration 90 nM)
Outline: as §1

[17] = system: THRa homodimer (NR concentration 90 nM)
Outline: as §1

[18] = system: VDR homodimer (NR concentration 270 nM)
Outline: as §1

| Sequence | PBM binding z-score [1] | PBM binding z-score [2] | PBM binding z-score [3] | PBM binding z-score [4] | PBM binding z-score [5] | PBM binding z-score [6] | PBM binding z-score [7] | PBM binding z-score [8] | PBM binding z-score [9] | PBM binding z-score [10] | PBM binding z-score [11] | PBM binding z-score [12] | PBM binding z-score [13] | PBM binding z-score [14] | PBM binding z-score [15] | PBM binding z-score [16] | PBM binding z-score [17] | PBM binding z-score [18] |
| --- | --- | --- | --- | --- | --- | --- | --- | --- | --- | --- | --- | --- | --- | --- | --- | --- | --- | --- |
| GATACAGGGTCAAGGCCAGAGAACGCGTATTGAT | 2.63 | 3.9 | 1.58 | -0.524 | 2.6 | 3.71 | 0.476 | 4.41 | 1.07 | 4.49 | 3.34 | 5.35 | 5.23 | 2.64 | 6.11 | 3.3 | 1.3 | 1.59 |
| GCTGCGAGGTCAGGTTGGTCAGCTAACGGGTACG | 1.82 | 2.38 | -0.42 | -0.641 | 2.28 | 3.29 | 0.452 | 3.39 | 0.367 | 4.51 | 3.93 | 4.9 | 5.27 | 3.04 | 4.52 | 3.7 | 2.31 | 2.88 |
| GGAACGAGGGCAAAGTTGCTAGCATCTGTCGACG | 3.98 | 3.83 | 0.283 | 0.105 | 0.354 | 0.708 | -0.31 | 0.566 | -1.12 | 2.38 | 1.09 | 1.27 | 1.73 | 2.63 | 1.07 | 0.852 | -0.505 | 1.46 |
| CCTAGTTGGTCAAGGCCACACACGCTATAGGTAC | 1.25 | 1.16 | 0.294 | 0.121 | 1 | 0.291 | 1.6 | 0.34 | 0.796 | 1.76 | 1.52 | 0.785 | 1.19 | 0.685 | 0.442 | 1.07 | 1.18 | 0.836 |
| AGTCATAGTTCAGGACGAGGTAACGTAAAGCACG | -0.922 | 0.674 | 0.901 | 0.714 | 0.947 | 1.13 | 0.0157 | 1.31 | 0.185 | 2.59 | 1.82 | 2.66 | 2.61 | 0.51 | 1.39 | 3.35 | 1.67 | 0.515 |
| GGAACGAGAGCAAGTTGATAGCAGAGTTTGATGG | 0.286 | -0.607 | -0.891 | -0.825 | -0.674 | -0.482 | 0.00313 | -0.584 | -0.345 | -0.427 | -0.683 | -0.186 | -0.0143 | 0.292 | 0.0687 | -0.547 | -1.15 | -0.0204 |
| CGAACTAGGTCATCCTGGACAGTGAATACATTGA | 8.23 | 8.04 | 1.58 | 0.831 | 1.83 | 1.3 | -0.0548 | 2.02 | 0.627 | 3.58 | 2.86 | 3.82 | 4.56 | 2.37 | 2.67 | 2.89 | 1.35 | 1.5 |
| AATACAGGGTCATCGTAGTCCAGAGTACGCACAG | 2.79 | 5.02 | 1.99 | 2.18 | 2.87 | 5.53 | 1.22 | 5.21 | 0.827 | 4.73 | 3.56 | 5.76 | 4.86 | 3.42 | 6.39 | 4.18 | 1.83 | 4.22 |
